From PubChem BioAssay AID1346428 (National Center for Advancing Translational Sciences (NCATS), 2018)
About 1,200 (2.5%) of roughly 48,000 compounds were called active. Not shown: some 2% with an inconclusive outcome. Only a selection was taken, and actives are over-represented in it overall. A number with no mark means an inactive call.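 The calls were made as follows: active = activation of at least 60% and not above a set upper limit (about 1 call in 100 departs from these limits); inconclusive = activation of 40% to 60%, or above that upper limit; inactive = activation under 40%.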

Target: Probable G-protein coupled receptor 32 (Homo sapiens) (UniProt O75388)
Sequence (O75388 whole entry, looked up): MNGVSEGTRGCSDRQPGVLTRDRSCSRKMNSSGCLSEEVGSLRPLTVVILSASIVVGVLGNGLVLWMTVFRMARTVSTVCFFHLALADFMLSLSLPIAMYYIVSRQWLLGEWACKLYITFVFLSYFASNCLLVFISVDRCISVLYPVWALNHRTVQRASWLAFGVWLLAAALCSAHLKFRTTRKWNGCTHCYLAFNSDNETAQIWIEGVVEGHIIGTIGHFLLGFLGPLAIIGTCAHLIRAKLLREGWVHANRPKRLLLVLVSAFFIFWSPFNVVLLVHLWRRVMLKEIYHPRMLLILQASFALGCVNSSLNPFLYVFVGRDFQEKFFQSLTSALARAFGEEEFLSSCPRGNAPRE
Experiment: qHTS for Agonists of Human Resolvin D1 Receptor DRV1
Conditions: CHO-K1 GPR32 beta-arrestin PathHunter luminescence, 90 min; at 76.9 µM; active compounds read high; zero percent set by DMSO-only wells
From the text: Endogenous resolution of inflammation is known to be transduced through various GPCRs and their natural mediators of lipid nature. Resolvin D1 (RvD1) is one of the active players in resolution of acute inflammation through regulation of anti-inflammatory pathways; it is known to enhance phagocytosis of human macrophages, limits neutrophils infiltration, etc. […] The search for GPR32-activating small molecules with anti-inflammatory effects similar to its natural omega-3 derivative ligand in order to use them as research tools for further studies of inflammation and its resolution was the goal of this screening project. For primary screening assay, we used CHO-K1 GPR32 beta-arrestin cell line (DiscoveRx, #93-0321C2A) and the PathHunter(R) beta-Arrestin Assay (DiscoveRx) which measures recruitment of beta-arrestin to the GPR32 and generates chemiluminescent signal. These engineered cells stably transfected with GPR32 co-express GPR32-fused small 42-amino acid fragment of beta-Gal called ProLinktrade mark, and […] -tagged beta-Arrestin fusion protein. When GPR32 is activated by a ligand, it stimulates binding of beta -Arrestin to ProLink-tagged GPR32, and two parts of beta-Gal complement forming a functional enzyme. Upon substrate (PathHunter(R) Detection reagent) addition, beta-Gal hydrolyzes it and generates a chemiluminescent signal.
The cells were thawed and plated in thawing media containing F-12 HAM (Invitrogen, #11765-054), 10% FBS (Invitrogen, #10082), 1x Glutamine, and 1x Pen/Strep onto the 175-mm flask for 24 hours. Then, thawing media was replaced with Growth media which contains 800microg/mL Geneticin (Invitrogen, #10131) and 300microg/mL Hygromycin B (Invitrogen, #10687) in addition to described above. For the assay, the cells were harvested at ~80% confluent stage with Cell Dissociation buffer (Gibco, #13151), and seeded at 2,500 cells/ 3microL/well in assay media (PathHunter(R) Cell Plating Reagent, DiscoverX, #93-0563R1B) using MultiDrop Combi dispenser (Thermo Scientific, Logan, UT) onto white solid bottom tissue culture-treated 1536-well plates (Greiner # 789173-F) and allowed to attach overnight at 37 degrees C, 95% humidity, 5% CO2, . Next, 23nL/well of compound solutions in DMSO were added with a Pin Tool (Kalypsis, San Diego, CA) to the assay plates. As the basal control (EC0), 23 nL/well of DMSO was used on each plate. The cells were incubated in the presence of compounds or DMSO for 90 minutes at 37 degrees C, 5% CO2. Subsequently, 1.5microL/well of PathHunter(R) Detection Reagent prepared per the manufacturer's instructions was added to the assay plates with BioRAPTR FRDtrade mark dispenser (Beckman Coulter, San Francisco, CA) and incubated for 1 hour at ambient temperature prior to the measurement of the luminescent signal on ViewLux(R) uHTS Microplate Imager (Perkin Elmer, Waltham, MA).

Question: How did the activation turn out when `O=S(=O)(O)C(F)(F)C(F)(F)C(F)(F)C(F)(F)F` was run?
Answer: 94.8% (active)

Question: Which activation does the source give for `Nc1ccc([N+](=O)[O-])cc1` here?
Answer: -34.8%

Question: For `c1ccc2c(c1)[I+]c1ccccc1-2`, which activation is on record?
Answer: 85.7% (active)

Question: How did the activation turn out when `CCOC(=O)c1ncn2c1[C@@H]1CCCN1C(=O)c1cc(OC)ccc1-2` was run?
Answer: -9.3%

Question: How did the activation turn out when `CC1=C(C(=O)O)N2C(=O)[C@@H](N)[C@H]2SC1` was run?
Answer: -12.7%

Question: How did the activation turn out when `C=CCN1CCC23c4c5ccc(O)c4O[C@H]2C(=O)CC[C@@]3(O)C1C5` (stereo not given in full) was run?
Answer: -10.4%

Question: With `CC1N=C(N)OC1c1ccccc1` (stereo not given) as the compound, how does the activation read?
Answer: -12.2%

Question: For `NCCc1ccc(S(=O)(=O)F)cc1`, which activation is on record?
Answer: 14.4%

Question: Which activation does the source give for `Cc1nnc(NC(=O)c2cccn(Cc3cccc(F)c3)c2=O)s1` here?
Answer: 23.9%

Question: Which activation does the source give for `CC[N+]1(CCOC(=O)C(O)(c2ccccc2)c2ccccc2)CCCCC1` here?
Answer: -7.19%
